About 79,000 compounds went through this panel and 15% of them were active in at least one assay; those are over-represented in the sample as a whole. A number with no mark means an inactive call. Activity calls are given as the source filed them. Rule as the data show it: active = growth inhibition above about 70%; inactive = the rest.
Assay: NCI Yeast Anticancer Drug Screen. Data for the sgs1 mgt1 strain (AID 161);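 also: 0% = growth of cultures given vehicle only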
Conditions: S. cerevisiae sgs1 mgt1 strain, at 50.0 µM, stronger effect = higher value
Outline: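 Test agents were incubated with a DNA-repair-mutant yeast strain. Growth was then read and compared against vehicle-treated controls.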

SMILES | growth inhibition
NC(Cc1ccccc1)=NCC(=O)O | -29.4%
CCN(CC)CCC(=O)O[C@H]1CC[C@H](CC(C)[C@H]2CC(=O)C(C)C=C(C)[C@H](OC(=O)CCN(CC)CC)C(OC)C(=O)[C@@H](C)CC(C)/C=C/C=C/C=C(C)C(OC)CC3CC[C@H](C)[C@](O)(O3)C(=O)C(=O)N3CCCCC3C(=O)O2)CC1OC (stereo not given in full) | 92.8% (active)
O=C1c2cc(Cl)ccc2-n2c(noc2=O)C2CSCN12 (stereo not given) | -21%
Cc1cc(C)c(CSc2cc(N)nc(N)c2N)c(C)c1 | 1.25%
COc1cccc(/C=C\C#N)c1 | -45%
CC(=O)Nc1ccc2ccc3ccccc3c2c1 | 15.8%
COc1ccccc1/C=C(\S)C(=O)O | -19.3%
CCOC(=O)c1ccc(N2C(C#N)c3ccccc3OC2c2ccccc2O)cc1 (stereo not given) | 15.6%
NC(=O)C1CCCN(C2OC(COP(=O)(O)OP(=O)(O)OCC3OC(n4cnc5c(N)ncnc54)C(OP(=O)(O)O)C3O)C(O)C2O)C1 (stereo not given) | 15.2%
N#CCCS(=O)(=O)O | -6.9%
N#C/C=C\c1ccc(F)cc1 | 17.1%
N#CC(C#N)=C(O)/C(=C/c1ccc(Cl)cc1Cl)NC(=O)c1ccccc1 | -7.9%
C[n+]1cc(N)cc2ccccc21 | -6.75%
CS(=O)(=O)c1ccc(C=O)cc1 | 2.25%
CC1CCCCc2nc3c(c(=O)n21)CCCC3 (stereo not given) | 34%
COc1nc(NC2OC(CO)C(O)C(O)C2O)c(/C=N/O)c(=O)n1C (stereo not given) | -6.35%
NC(=S)N/N=C1\C(=O)NC(=O)C1c1ccccc1 (stereo not given) | 3.45%
Cc1cc(C(C)C)cc(C(C)C)c1 | -9.45%
Cc1[nH]n(C(=N)N)c(=O)c1CCO | -18.6%
CC(O)CN(Cc1ccccc1)CC(C)O (stereo not given) | -6.7%

SMILES | growth inhibition
O=C(O)CCCc1ccc(O)cc1 | 8.4%
CCCCCCCCCCCCCCC/C=C\C(=O)O | -3.4%
CCOC(=O)CCC(NC(=O)OCc1ccccc1)C(=O)NC(CCC(=O)OCC)C(=O)NC(CCC(=O)OCC)C(=O)NC(CCC(=O)OCC)C(=O)NC(CCC(=O)OCC)C(=O)NC(CCC(=O)OCC)C(=O)NC(CCC(=O)OCC)C(=O)OCC (stereo not given) | -10.2%
COC1=NC2(C)C(C)=C(c3ccccc3)C1(C)c1ccccc12 (stereo not given) | -14.6%
Cc1cccc(Nc2nnc(Nc3cccc(C)n3)c3ccccc23)n1 | -2.75%
O=c1cc(-c2ccc(Cl)cc2)oc(-c2ccc(Cl)cc2)c1 | 4.05%
C=CCSC(=S)NC | -2.7%
O=C(Cn1c(=O)oc2ccc(C(=O)c3ccccc3Cl)cc21)c1ccc([N+](=O)[O-])cc1 | 13%
CNC(=O)OCc1c(COC(=O)NC)c(C)n(-c2ccccc2)c1C | -24.2%
COc1ccc(C(C#N)Cc2ccccc2)c([N+](=O)[O-])c1 (stereo not given) | 4.8%
NC(=O)Oc1cccc(OC(N)=O)c1 | 13.9%
CC(=O)Nc1ccc2c(c1)C(=O)c1ccccc1-2 | 30.2%
O=C(O)Cc1cc(Cl)ccc1Cl | 8.7%
O=C(O)CNc1ccccc1.[Cu+2] | -51.5%
CC1(C)CCCC/C1=N\Nc1ccc([N+](=O)[O-])cc1[N+](=O)[O-] | -2.8%
Cc1cc(N(CCC#N)CCC#N)ccc1/C=C(\NC(=O)/C=C/c1ccccc1)C(=O)Nc1ccc(Cl)cc1 | 2.2%
Nc1nc2ccc(Br)cc2s1 | 35.9%
O=C(Cc1ccccc1)N(C(=O)c1ccccc1)c1ccccc1 | 10.8%
CC(C)CCCC(C)C1CCC2(C)C3=C(CCC12C)C1(C)Cc2cnn(-c4ccccc4)c2C(C)(C)C1CC3 (stereo not given) | -6.65%
O=[N+]([O-])c1cc([N+](=O)[O-])c(/C=C/c2ccccc2Cl)cc1/C=C/c1ccccc1Cl | 15.8%

Assay: NCI Yeast Anticancer Drug Screen. Data for the cln2 rad14 strain (AID 165);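 also: 0% = growth equal to vehicle treated cultures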
Conditions: S. cerevisiae cln2 rad14 strain, at 50.0 µM, stronger effect = higher value
Outline: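 cln2 rad14 yeast strain; compound exposure; growth inhibition read vs vehicle controls.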

SMILES | growth inhibition
NC(Cc1ccccc1)=NCC(=O)O | -79.9%
CCN(CC)CCC(=O)O[C@H]1CC[C@H](CC(C)[C@H]2CC(=O)C(C)C=C(C)[C@H](OC(=O)CCN(CC)CC)C(OC)C(=O)[C@@H](C)CC(C)/C=C/C=C/C=C(C)C(OC)CC3CC[C@H](C)[C@](O)(O3)C(=O)C(=O)N3CCCCC3C(=O)O2)CC1OC (stereo not given in full) | 89.3% (active)
O=C1c2cc(Cl)ccc2-n2c(noc2=O)C2CSCN12 (stereo not given) | 8.85%
Cc1cc(C)c(CSc2cc(N)nc(N)c2N)c(C)c1 | 5.9%
COc1cccc(/C=C\C#N)c1 | -7.05%
CC(=O)Nc1ccc2ccc3ccccc3c2c1 | -19.1%
COc1ccccc1/C=C(\S)C(=O)O | -43.5%
CCOC(=O)c1ccc(N2C(C#N)c3ccccc3OC2c2ccccc2O)cc1 (stereo not given) | -19.5%
NC(=O)C1CCCN(C2OC(COP(=O)(O)OP(=O)(O)OCC3OC(n4cnc5c(N)ncnc54)C(OP(=O)(O)O)C3O)C(O)C2O)C1 (stereo not given) | 1.5%
N#CCCS(=O)(=O)O | 1.95%
N#C/C=C\c1ccc(F)cc1 | 3.35%
N#CC(C#N)=C(O)/C(=C/c1ccc(Cl)cc1Cl)NC(=O)c1ccccc1 | 7.9%
C[n+]1cc(N)cc2ccccc21 | 3.3%
CS(=O)(=O)c1ccc(C=O)cc1 | -3.8%
CC1CCCCc2nc3c(c(=O)n21)CCCC3 (stereo not given) | 0.25%
COc1nc(NC2OC(CO)C(O)C(O)C2O)c(/C=N/O)c(=O)n1C (stereo not given) | 6.8%
NC(=S)N/N=C1\C(=O)NC(=O)C1c1ccccc1 (stereo not given) | 0.45%
Cc1cc(C(C)C)cc(C(C)C)c1 | -4%
Cc1[nH]n(C(=N)N)c(=O)c1CCO | -6.35%
CC(O)CN(Cc1ccccc1)CC(C)O (stereo not given) | -22.9%

SMILES | growth inhibition
O=C(O)CCCc1ccc(O)cc1 | 10.7%
CCCCCCCCCCCCCCC/C=C\C(=O)O | 10.3%
CCOC(=O)CCC(NC(=O)OCc1ccccc1)C(=O)NC(CCC(=O)OCC)C(=O)NC(CCC(=O)OCC)C(=O)NC(CCC(=O)OCC)C(=O)NC(CCC(=O)OCC)C(=O)NC(CCC(=O)OCC)C(=O)NC(CCC(=O)OCC)C(=O)OCC (stereo not given) | 26.2%
COC1=NC2(C)C(C)=C(c3ccccc3)C1(C)c1ccccc12 (stereo not given) | -46.8%
Cc1cccc(Nc2nnc(Nc3cccc(C)n3)c3ccccc23)n1 | -4.25%
O=c1cc(-c2ccc(Cl)cc2)oc(-c2ccc(Cl)cc2)c1 | -35.9%
C=CCSC(=S)NC | 10.2%
O=C(Cn1c(=O)oc2ccc(C(=O)c3ccccc3Cl)cc21)c1ccc([N+](=O)[O-])cc1 | -8.45%
CNC(=O)OCc1c(COC(=O)NC)c(C)n(-c2ccccc2)c1C | -0.35%
COc1ccc(C(C#N)Cc2ccccc2)c([N+](=O)[O-])c1 (stereo not given) | -34.2%
NC(=O)Oc1cccc(OC(N)=O)c1 | 3.8%
CC(=O)Nc1ccc2c(c1)C(=O)c1ccccc1-2 | 26.3%
O=C(O)Cc1cc(Cl)ccc1Cl | -2.55%
O=C(O)CNc1ccccc1.[Cu+2] | 6.95%
CC1(C)CCCC/C1=N\Nc1ccc([N+](=O)[O-])cc1[N+](=O)[O-] | -22.2%
Cc1cc(N(CCC#N)CCC#N)ccc1/C=C(\NC(=O)/C=C/c1ccccc1)C(=O)Nc1ccc(Cl)cc1 | 1.7%
Nc1nc2ccc(Br)cc2s1 | 11.6%
O=C(Cc1ccccc1)N(C(=O)c1ccccc1)c1ccccc1 | 9.1%
CC(C)CCCC(C)C1CCC2(C)C3=C(CCC12C)C1(C)Cc2cnn(-c4ccccc4)c2C(C)(C)C1CC3 (stereo not given) | -12.8%
O=[N+]([O-])c1cc([N+](=O)[O-])c(/C=C/c2ccccc2Cl)cc1/C=C/c1ccccc1Cl | -19.6%

— PubChem BioAssay (NCI)
